NPSR antagonist = antagonists of human neuropeptide S receptor cAMP signaling; CHO-NPSR cells, cAMP TR-FRET, antagonist mode; Potency, µM (series often up to 38.3 µM), usual class: inhibitors; hit rate 1% among 220,000; AID 1461; further: nearly all actives have a fitted effect of over 50% in size
Target sequence (Q6W5P4 whole entry, looked up): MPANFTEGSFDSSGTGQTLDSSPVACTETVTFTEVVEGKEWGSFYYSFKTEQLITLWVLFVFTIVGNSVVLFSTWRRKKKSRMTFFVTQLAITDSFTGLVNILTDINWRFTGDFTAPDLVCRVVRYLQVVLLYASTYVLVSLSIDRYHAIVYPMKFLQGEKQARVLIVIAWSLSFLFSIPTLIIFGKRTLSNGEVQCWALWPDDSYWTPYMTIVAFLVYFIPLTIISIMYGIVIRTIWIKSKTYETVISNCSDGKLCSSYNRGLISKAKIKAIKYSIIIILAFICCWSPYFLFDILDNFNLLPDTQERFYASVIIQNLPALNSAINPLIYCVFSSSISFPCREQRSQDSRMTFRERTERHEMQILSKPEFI
TrxR1 inh = rat TrxR1 inhibition | Potency, µM (titrated, usually from 114 µM), usual class: inhibitors | recombinant rTrxR1, NADPH fluorescence consumption, selenite substrate | AID 588453 | hit rate 1% among 390,000; further: nearly all actives have a fitted effect of over 65% in size
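Rat TrxR1 (90 nM in the dispensed reagent) was pre-reduced with 400 uM NADPH for 5 min at room temperature, then incubated with compound for 15 min. After 400 uM selenite was added, NADPH fluorescence (Ex 340/Em 450 nm) was followed for 8 min.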
GALK inhibitor = galactokinase (human) inhibition; P51570; Purified GALK, Kinase-Glo residual ATP luminescence; Potency, µM (doses to about 57.5 µM), most hits filed as inhibitors; hit rate 0.007% among 270,000; AID 1868
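ATP-depletion format; final 35 uM ATP, 100 uM D-galactose, 5 nM enzyme; pH 8.0 HEPES/Mg2+ buffer; 60 min RT; luminescence read 10 min after detection reagent.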
TrxR1 substrate = is turned over as a substrate by rat TrxR1; Potency, µM (highest dose often 114 µM); purified TrxR1 substrate turnover, NADPH consumption readout; hit rate 0.01% among 390,000; O89049; further: nearly all actives have a fitted effect of over 50% in size
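Rat TrxR1, dispensed at 90 nM, was prereduced with 400 uM NADPH (final) for 5 min at ~22 deg C, then incubated with compound 15 min before 400 uM selenite. A first-read NADPH fluorescence drop versus no-compound background flagged substrates.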
Numbers stand for hits; i = inactive; ? = inconclusive; nt = no result shown; [ ] = another dose, or the depositor's remark. Most compounds without a hit are left out; they make up all but 1.2% or so of the library. The call rests on the fitted dose curve; in most records, active means well fitted curve in the direction sought with a large enough effect; inconclusive means small, poorly fitted or top-dose-only effect, or another doubt; inactive means no such curve, though single readings can be large; an effect the other way counts as inactive or inconclusive.

SMILES	NPSR antagonist	TrxR1 inh	GALK inhibitor	TrxR1 substrate
Cc1ccc(/C=C2\C(=O)Nc3ccccc32)o1	i	18µM	i	i
Cc1ccc(NS(=O)(=O)c2cc(-c3cnc(C4CC4)o3)ccc2C)cc1Cl	nt	i	nt	i
COc1ccc2c(c1)CC(C(=O)NCCCN1CCN(c3cccc(Cl)c3)CC1)CO2 (stereo unspecified)	nt	i	nt	i
CC(=O)Nc1ccc(S(=O)(=O)Nc2nc3ccccc3nc2Nc2ccc(N)cc2)cc1	i	i	i	i
O=C(O)c1cccc(-n2cccc2/C=C\[N+](=O)[O-])c1	i	?	i	i
CC1CCCCC1NC(=O)NC(=O)CCl (stereo unspecified)	i	40µM	i	i
Cc1nnc(SCC2=C(C(=O)O)N3C(=O)C(NC(=O)COc4ccccc4)C3SC2)s1 (stereo unspecified)	nt	7.9µM	nt	i
COc1ccc(NS(=O)(=O)c2cc(NC(=O)C3CCCO3)ccc2N2CCCCC2)cc1 (stereo unspecified)	10µM	i	i	i
COc1ccc(N2CCN(C(CNC(=O)c3ccc(C)cc3)c3ccc4c(c3)OCO4)CC2)cc1 (stereo unspecified)	nt	i	nt	i
O=C(O)C1Nc2c(C(F)(F)F)ccc(Cl)c2C2C=CCC12 (stereo unspecified)	nt	?	i	i[2.29 µM]
CCN(CC)C(=O)c1sc(NC(=O)Cc2cccs2)c(C#N)c1C	i	i	i	i
CC(C)(C)n1ncc2c(=O)n(Cc3ccccc3Cl)cnc21	nt	i	nt	i
CN(C)c1ccc(/C=c2\[nH]c(=O)/c(=C\c3ccc(N(C)C)cc3)[nH]c2=O)cc1	nt	i	nt	i
COc1cc(CN2CCN(C(=O)CC(C)C)CC2)cc(OC)c1O	i	7.9µM	i	i
Cc1c(C#N)c(NC(=O)CCl)n(Cc2cccs2)c1C	i	3.5µM	i	i
Cc1ccc(-n2c(C)nc3c(cnn3-c3ccccc3Cl)c2=O)cc1C	i	i	i	i
COc1ccc(S(=O)(=O)Cc2ccc(C(=O)N3CCc4ccccc4C3)o2)cc1	i	50.1µM	i	i
Cc1ccc2nc(/C(C#N)=C\c3ccc([N+](=O)[O-])o3)[nH]c2c1	10µM	?	i	i
Cc1ccccc1NC(=O)C(=Cc1ccc(C(=O)O)cc1)C(=O)Nc1ccccc1C	4µM	i	i	i
CC(=O)CCc1oc2ccc(NC(C)=O)cc2c1-c1ccc(C)o1	i	20µM	i	i
CC(=O)O[C@@H]1[C@@H](O)CN[C@@H]1Cc1ccccc1	nt	40µM	nt	i
O=C(CCS(=O)(=O)c1ccccc1)N(CCCN1CCOCC1)c1nc2ccccc2s1	nt	14µM	nt	i
N#Cc1ccc(/C=C/C(=O)c2ccc3c(c2)OCO3)cc1	i	?	i	i
Cc1nc2scc(-c3ccco3)c2c(=O)n1/N=C/N(C)C	i	32µM	i	i
C[C@@H](O)[C@H]1C(=O)N2C(C(=O)O)=C(SCCN=CN)C[C@H]12	nt	i	nt	i
SMILES	NPSR antagonist	TrxR1 inh	GALK inhibitor	TrxR1 substrate
COc1ccccc1NC(=O)C1CCN(S(=O)(=O)c2ccc3[nH]c4c(c3c2)CCCCC4)CC1	nt	i	nt	i
Cc1cc(C)c2c(c1)C1C=CCC1C(C(=O)O)N2 (stereo unspecified)	nt	1.41µM	nt	i
CCOC(=O)/C=C/C(=O)OCC(=O)N1CCN(C(=O)c2ccco2)CC1	nt	50µM	i	i
CS(=O)(=O)c1nc(S(=O)(=O)c2ccc(Cl)cc2)c(N2CCC(C(N)=O)CC2)s1	nt	31.6µM	i	i
CCOC(=O)C1(C)C(C(=O)OC)=C(c2ccc(OC)cc2)c2ccccc2N1C(=O)OC (stereo unspecified)	nt	40µM	nt	i
CC1=NNC(=O)/C1=C\c1cn(-c2ccccc2)nc1-c1cccs1	10µM	i	i	i
NC1=NC(=O)/C(=C\c2ccco2)S1	i	39.8µM	i	i
CCOC(=O)CSC1=NC(=O)CS1	i	14.1µM	i	i
O=C(CNC(=O)c1ccco1)OCC(=O)c1ccc2c(c1)CCCC2	i	79.4µM	nt	i
CCCCC(=O)NC(c1ccccc1Cl)c1ccc2cccnc2c1O (stereo unspecified)	nt	i	i	i
Cc1ccc(N2C(=O)C3C4C=CC(CNC(=S)N5CCN(c6cccc(C)c6)C(C)C5)(O4)C3C2=O)cc1 (stereo unspecified)	i	16µM	i	i
C=CCN1C(=O)N/C(=C/c2ccc(C)o2)C1=O	i	50.1µM	i	i
CCn1c(=S)[nH]c2scc(-c3cccs3)c2c1=O	10µM	?	i	i
CCOC(=O)CCC(=O)Nc1nnc2n1CCS2	nt	i	nt	i
Cc1ccc2c(Cl)c(C(=O)Nc3ccc4c(c3)OCO4)sc2c1	6.31µM	i	i	i
CCn1c(N)nc2c1c(=O)n(C)c(=O)n2C	i	i	i	i
Cc1cc(C)nc(NN2C(=O)C=CC2=O)n1	nt	7.9µM	i	i
C=CCSc1nnc(NC(=O)c2nc(SCC)ncc2Cl)s1	i	i	i	i
CC1=C(C(=O)OCc2ccccc2)N2C(=O)[C@@H](NC(=O)OCc3ccccc3)[C@H]2SC1	nt	i	nt	i
CCCCCCCCCCCCCCCCOC(=O)N1CCN(/[N+]([O-])=N/Oc2ccc([N+](=O)[O-])cc2[N+](C)=O)CC1	nt	i	nt	i[0.457 µM]
COC(=O)C1[C@H]2SC(C)(C)C(C(=O)OC)N2C(=O)N1Cc1ccccc1 (stereo partly specified)	nt	i	nt	i
CS(=O)(=O)c1ccccc1NC(=O)COc1ccccc1C(=O)Nc1ccccc1	nt	i	nt	i
C=C(CN(C)C)C(=O)c1ccc(C)cc1C	nt	2µM	nt	i[11.4 µM]
O=[N+]([O-])c1ccc(S(=O)(=O)NN=Cc2ccc(Cl)c(Cl)c2)cc1	nt	i	nt	i
Cc1ccc(/C=C2/SC(=O)NC2=S)o1	13µM	56µM	i	i
SMILES	NPSR antagonist	TrxR1 inh	GALK inhibitor	TrxR1 substrate
CSC1=C(C#N)C(c2ccccc2Cl)C2=C(N1)c1ccccc1C2=O (stereo unspecified)	?	50.1µM	nt	i
Cc1ccc(S(=O)(=O)NC2CCCCCCC2)cc1	nt	i	i	i
CCOC(=O)C1CCCN(c2nc3c(S(=O)(=O)c4ccc(Br)cc4)nnn3c3ccsc23)C1 (stereo unspecified)	nt	i	nt	i
COc1ccc(/C=C/C(=O)c2ccc([N+](=O)[O-])o2)cc1	nt	?	nt	i
CC(=O)N1N=C(c2ccco2)CC1c1ccco1 (stereo unspecified)	nt	i	i	i
CCC1Sc2ccc(S(=O)(=O)CCC(=O)NCc3ccc(C)o3)cc2NC1=O (stereo unspecified)	nt	50µM	i	i
Cc1ccc2nc(/C(C#N)=C/c3ccc(-c4ccccc4C(=O)O)o3)[nH]c2c1	nt	?	i	i
